In the library only some 9.9% were active in any assay of this set; here they are far more common.
Tau ThT inhib: qHTS for Inhibitors of Tau Fibril Formation, Thioflavin T Binding; Microtubule-associated protein tau (Homo sapiens), P10636; recombinant tau K18 P301L, heparin-induced fibrillization, ThT fluorescence; Potency, µM (titrated, usually from 57.4 µM), actives largely listed as inhibitors; actives 2.1% (n = 270,000); active = well fitted curve in the direction sought with a large enough effect; inconclusive = small, poorly fitted or top-dose-only effect, or another doubt; inactive = no such curve, though single readings can be large; an effect the other way counts as inactive or inconclusive; note: nearly all actives have a fitted effect of over 55% in size
Target sequence (P10636 561-689 P618L limits assumed): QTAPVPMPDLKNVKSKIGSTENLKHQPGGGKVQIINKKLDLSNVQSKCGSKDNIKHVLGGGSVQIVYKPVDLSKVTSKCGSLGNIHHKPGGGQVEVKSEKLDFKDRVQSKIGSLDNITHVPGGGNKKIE
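Fibril formation assay: tau K18 P301L at 15 uM with trace Alexa 594 label, heparin inducer 20 uM, pH 7 sodium acetate buffer, 37 C for 6 hr; endpoint ThT signal.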
KDM4E inh: qHTS Assay for Inhibitors of Human Jumonji Domain Containing 2E (JMJD2E) | AID 2147, 2009 | JMJD2E catalytic domain, FDH-coupled NADH fluorescence (FDH is formaldehyde dehydrogenase) | actives 1.6% (n = 230,000) | Lysine-specific demethylase 4E (Homo sapiens), B2RXH2 | Potency, µM (titrated, usually from 57.1 µM), usual class: inhibitors; note: nearly all actives have a fitted effect of over 50% in size
Target sequence (B2RXH2 1-337 limits assumed): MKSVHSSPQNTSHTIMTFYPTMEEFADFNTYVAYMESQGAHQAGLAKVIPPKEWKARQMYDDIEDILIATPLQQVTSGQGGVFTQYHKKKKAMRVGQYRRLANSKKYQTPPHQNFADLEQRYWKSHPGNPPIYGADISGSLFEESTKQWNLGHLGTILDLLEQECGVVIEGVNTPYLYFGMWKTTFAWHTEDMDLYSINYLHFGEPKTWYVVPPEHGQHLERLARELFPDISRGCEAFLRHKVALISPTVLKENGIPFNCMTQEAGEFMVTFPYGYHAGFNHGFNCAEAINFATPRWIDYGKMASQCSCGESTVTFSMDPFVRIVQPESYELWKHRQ
Tau fluor counter: Counterscreen qHTS for Inhibitors of Tau Fibril Formation, Fluorescence Polarization. tau K18 P301L (four-repeat tau fragment) Alexa594 fluorescence, heparin fibrillization. Potency, µM (doses to about 57.7 µM). actives 0.93% (n = 280,000). AID 1463, 2008; active = well fitted curve in the direction sought with a large enough effect; inconclusive = small, poorly fitted or top-dose-only effect, or another doubt; inactive = no such curve, though single readings can be large; an effect the other way counts as inactive or inconclusive; note: nearly all actives have a fitted effect of over 55% in size
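Human K18 P301L tau (15 uM unlabeled plus 0.24 uM Alexa 594-labeled, final) in 100 mM sodium acetate pH 7 was mixed with compound and 20 uM heparin and incubated 6 hr at 37 C.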
Tau FP inhib: qHTS for Inhibitors of Tau Fibril Formation, Fluorescence Polarization; actives 0.39% (n = 280,000); K18 P301L tau heparin fibrillization, Alexa594 FP, 6 h; Potency, µM (doses to about 57.7 µM), usual class: inhibitors; Microtubule-associated protein tau (Homo sapiens), P10636; active = well fitted curve in the direction sought with a large enough effect; inconclusive = small, poorly fitted or top-dose-only effect, or another doubt; inactive = no such curve, though single readings can be large; an effect the other way counts as inactive or inconclusive; note: nearly all actives have a fitted effect of over 55% in size
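FP of Alexa 594-tau after heparin (20 uM) induction. Substrate: human K18 P301L, 15 uM unlabeled, 0.24 uM labeled. Buffer 100 mM sodium acetate pH 7. 6 hr, 37 C.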
HPGD inh: qHTS Assay for Inhibitors of HPGD (15-Hydroxyprostaglandin Dehydrogenase); Potency, µM, actives largely listed as inhibitors; purified HPGD, NADH fluorescence kinetic, PGE2 substrate; AID 894, 2007; actives 4.3% (n = 150,000)
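NADH formation kinetics: reaction with 30 uM PGE2 and 1 mM NAD+ (final), 20 nM enzyme, Tris-HCl pH 8 with Tween 20, after 15 min compound preincubation at room temperature. Fluorescence change, last versus first of five reads.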
ALDH1A1 block: qHTS Assay for Inhibitors of Aldehyde Dehydrogenase 1 (ALDH1A1). Aldehyde dehydrogenase 1A1 (Homo sapiens), P00352. Purified ALDH1A1, NADH fluorescence, propionaldehyde substrate. Potency, µM (top dose mostly 75.3 µM), most hits filed as inhibitors. actives 7.3% (n = 220,000). AID 1030, 2008
A number is an active result; . = inactive; ? = inconclusive; / = no result given; [ ] = remark or other dose. Unless noted, calls come from the whole dose curve; as a rule, active = well fitted inhibition curve with a large enough effect (not every such curve was filed as active); inconclusive = small, poorly fitted or top-dose-only effect, or another doubt; inactive = no such curve, though single readings can be large or run the other way.

SMILES	Tau ThT inhib	KDM4E inh	Tau fluor counter	Tau FP inhib	HPGD inh	ALDH1A1 block
CC(C)CNC(=O)c1ccc(NC(=O)c2cccs2)cc1	.	.	.	.	18µM	.
COCCN(C(=O)Cc1cccs1)C(C(=O)NC1CCCC1)c1ccc(OC)c(OC)c1 (centres undefined)	.	.	.	.	/	.
COc1ccc(Cl)cc1C(=O)NC(=S)Nc1cc(-c2nc3ccccc3[nH]2)ccc1C	?	?	.	?	.	4µM
Cc1ccc(/C=N/NC(=S)NC(C)C)o1	.	.	.	.	.	.
CC(C)N1CC2=C(OC(N)=C(C#N)C2c2cccnc2)/C(=C/c2cccnc2)C1 (centres undefined)	?	?	.	.	.	.
CCOc1ccc(N2C(=O)CC(N(Cc3ccco3)C(=O)CCC(=O)O)C2=O)cc1 (centres undefined)	.	.	.[2.34 µM]	.[2.34 µM]	/	.
O=C(Cn1cc(C(=O)C(F)(F)F)c2ccccc21)N1CCCCCC1	.	/	.	.	/	/
COc1cccc(/C=N/Nc2nc3ccccc3[nH]2)c1O	?	4.5µM	.	.	/	/
COc1cccc(Oc2nc(-c3ccncc3)nc3ccccc23)c1	?	?	.	.	/	.
Cc1cc(=O)oc2c1c(C)nn2-c1ccc(C(=O)OC(C)C)cc1	.	.	.	.	.	1.12µM
COc1cccc(OCCn2cc(C(=O)c3ccco3)c3ccccc32)c1	.	?	.	.	?	22µM
O=C(NC(=C(Cl)Cl)S(=O)(=O)c1ccc(Cl)cc1)c1ccccc1	/	.	.	?	/	/
Cc1nn(Cc2ccccc2)c2c1C(c1cccnc1)C(C#N)=C(N)O2 (centres undefined)	?	?	.	.	.	7.94µM
CN1CCc2c(sc(NC(=O)c3cc4cc([N+](=O)[O-])ccc4s3)c2C(N)=O)C1	2.2µM	.	?	.	/	.
O=C(CSc1nc(-c2cccs2)nc2cc(=O)[nH]n12)Nc1cccc(C(F)(F)F)c1	?	/	.	.	/	/
COC(=O)C1=C(C)N(c2ccc(C)c(C)c2)/C(=C/c2ccco2)C1=O	?	.	.	.	/	.
CN(C)c1ccc(C(=S)NC2CCCCC2)cc1	?	?	.	.	/	3.5µM
COc1cc(/C=C(\C#N)c2nc(-c3cc4ccccc4oc3=O)cs2)ccc1O	3.5µM	.	?	.	.	.
CCN(CC)S(=O)(=O)c1ccc(N2CCCCC2)c(NC(=O)c2ccncc2)c1	.	.	.	.	/	11µM
Cc1cccc(CNc2cc(-c3c(C)noc3C)ncn2)c1	/	/	/	/	/	.
NNC(=O)c1[nH]c2ccc(Cl)cc2c1-c1ccccc1	.	?	.	.	/	1.1µM
COc1ccc(NC(=O)CSc2nnc(-c3ccccn3)n2N)cc1	.	.	.	.	.	.
CCn1c(SCC(=O)OC(C)C)nnc1-c1ccccc1OC	.	.	.	.	/	.
COc1ccc(NC(=O)CC2C(=O)N(c3cccc(OC)c3)C(=O)N2Cc2ccco2)cc1 (centres undefined)	.	.	.	.	/	15.8µM
O=C1C2=CC[C@@H]3C(=O)N(c4ccc(F)cc4F)C(=O)[C@H]3[C@H]2[C@H](O)[C@H]2O[C@H]12	4.5µM	/	.[11.6 µM]	?	/	.[13.5 µM]
CCOC(=O)C1=C(c2ccccc2)NC(SCC(=O)Nc2ccccc2C)=C(C#N)C1c1ccco1 (centres undefined)	.	.	.	?	?	14µM
COc1ccc(S(=O)(=O)CCC(=O)Nc2cc(C)ccc2OC)cc1	.	.	.	.	/	25µM

Compound activity (PubChem)
